12 compounds from PubChem BioAssay (NCI) can be followed below.

Among the test systems are HCT-15 colon; HT29 colon; SNB-75 CNS; PC-3 prostate; SK-MEL-5 melanoma; UACC-62 melanoma; SK-MEL-28 melanoma; U251 CNS; LOX IMVI melanoma.
Assay in all cases: NCI-60 one-dose screen, 48 h (100 = growth as untreated, 0 = no growth, -100 = all killed)
Holding throughout (conditions): 10 µM unless noted

Structures are written as SMILES. Several values for one entry are separate records, joined by “and”; a condition that tells them apart may be missing. Equal entries are not always repeated. About 83,000 compounds went through this panel and 20% of them were active in at least one assay; those are over-represented in the sample as a whole.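 48-hour exposure, single concentration, 96-well plates; percent growth endpoint where 0 means no net growth. Active: below 10.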 Unmarked numbers belong to inactive results. Activity calls are given as the source filed them.

In the case of `Cc1cc2nc(CS)[nH]c2cc1C`, the growth in the assay on HCT-15 colon is 101%; in the assay on HT29 colon, 89.9%; in the assay on SNB-75 CNS, 75.5%; in the assay with PC-3 prostate, 87.4%; with SK-MEL-5 melanoma, 87.7%; in the assay on UACC-62 melanoma, 84.4%. For the same compound, the growth with SK-MEL-28 melanoma was 89.5%.
`CCC(CC)COC(=O)c1ccc(O)c(O)c1`: the growth in the assay on HCT-15 colon is 49.2%; with HT29 colon it was 96.8%; in the assay on SNB-75 CNS it was 75%; in the assay on U251 CNS, 50.9%; in the assay on PC-3 prostate, 33.8%; in the assay on SK-MEL-5 melanoma, 83.3%. In addition, the values for the growth in the assay with UACC-62 melanoma, with LOX IMVI melanoma and in the assay with SK-MEL-28 melanoma were 76.8%, 69.2% and 95.1%, respectively.
In the case of `O=C1c2cccnc2-c2nccc3c2c1nc1cc(Br)ccc13`, the growth is -49.5% (active) and -71.3% (active) in the assay with HCT-15 colon; -35% (active) and -75.9% (active) with HT29 colon; 9.53% (active) and -98.7% (active) in the assay on SNB-75 CNS; -75% (active) and -97.8% (active) in the assay with U251 CNS; -43.2% (active) and -86.6% (active) in the assay with PC-3 prostate; -97% (active) and -95.4% (active) with SK-MEL-5 melanoma. In addition, the growth was -95.1% (active) and -74.6% (active) in the assay on UACC-62 melanoma; -45.9% (active) and -71.1% (active) in the assay with LOX IMVI melanoma; -67.5% (active) and -74.4% (active) in the assay on SK-MEL-28 melanoma.
As to `COC(=O)c1nc(=S)[nH]c(C(=O)OC)c1C(=O)c1ccc2ccccc2c1`, the growth is 99.2% in the assay with HCT-15 colon; 112% in the assay on HT29 colon; 84.5% with SNB-75 CNS; 93.5% with PC-3 prostate; 98.9% in the assay on SK-MEL-5 melanoma; 89.4% with UACC-62 melanoma. For the same compound, the values for the growth in the assay with LOX IMVI melanoma and with SK-MEL-28 melanoma were 94.7% and 106%, respectively.
As to `CC(=Nc1ccc(N(C)C)cc1)c1ccccc1`, the growth in the assay on HCT-15 colon was 68.5%; in the assay with HT29 colon, 35.2%; in the assay on SNB-75 CNS, 86%; in the assay with PC-3 prostate it was 37.8%; with SK-MEL-5 melanoma it was 54.6%; with UACC-62 melanoma, 68%. In addition, in the assay on SK-MEL-28 melanoma, the growth is 65.4%.
As for `CN1c2ccccc2C(C)(C)C12C=Cc1cc(O)ccc1O2` (centres undefined), the growth in the assay on HCT-15 colon was 43.1%; with HT29 colon it was 55.9%; in the assay on SNB-75 CNS it was 43.1%; in the assay with U251 CNS, 52.9%; with PC-3 prostate it was 37.8%; with SK-MEL-5 melanoma it was 43.2%. The results for the growth with UACC-62 melanoma and in the assay on SK-MEL-28 melanoma were 30.2% and 64.5%, respectively.
Take `O=C(/C=C/C=C/c1ccccc1)c1ccco1`: the growth was 92.2% with HCT-15 colon; 85.4% in the assay on HT29 colon; 83% in the assay on SNB-75 CNS; 56.4% in the assay with U251 CNS; 85.9% in the assay with PC-3 prostate; 91.1% in the assay with SK-MEL-5 melanoma. Besides, the growth with UACC-62 melanoma is 72.1%; in the assay with LOX IMVI melanoma it was 64.8%; in the assay with SK-MEL-28 melanoma, 123%.
On to `Oc1c(Cl)cc(Cl)c2cccnc12`, for which the growth was 44.6% and 30.1% in the assay on HCT-15 colon; 63% and 90.4% in the assay with HT29 colon; 82.6% and 46.2% in the assay with SNB-75 CNS; 50.5% and 30.9% with PC-3 prostate; 33.2% and 28.1% in the assay on SK-MEL-5 melanoma; 58.2% and 49.3% with UACC-62 melanoma. In the assay with SK-MEL-28 melanoma, the growth is 83.2% and 65.5%.
Consider `NC(=S)N/N=C/c1ccc(Cl)s1`, for which the growth is 101% in the assay on HCT-15 colon; 108% in the assay with HT29 colon; 108% in the assay on SNB-75 CNS; 101% in the assay with U251 CNS; 101% with PC-3 prostate; 97.2% in the assay on SK-MEL-5 melanoma. The figures for the growth in the assay on UACC-62 melanoma, in the assay on LOX IMVI melanoma and with SK-MEL-28 melanoma were 101%, 101% and 108%, respectively.
In the case of `CNc1ccc(N)cc1`, the growth in the assay with HCT-15 colon was 109%; in the assay with HT29 colon, 107%; in the assay with SNB-75 CNS, 67.3%; in the assay with U251 CNS it was 117%; with PC-3 prostate it was 96.4%; with SK-MEL-5 melanoma, 101%. Further, the values for the growth in the assay on UACC-62 melanoma and in the assay with SK-MEL-28 melanoma were 89.3% and 140%, respectively.
For the compound `Oc1ccc(/C=N/NC(=S)Nc2ccccc2)nc1`, the growth in the assay with HCT-15 colon is 24.8%; in the assay with HT29 colon, 34.6%; with SNB-75 CNS, 31.4%; in the assay on U251 CNS, 14.7%; with PC-3 prostate, 23.3%; in the assay with SK-MEL-5 melanoma it was -45.3% (active). The growth in the assay with UACC-62 melanoma was -9.22% (active); with LOX IMVI melanoma, -18.7% (active); in the assay on SK-MEL-28 melanoma it was 43.1%.
`CCC1OC(OC)C=CC1=O` (centres undefined): the growth in the assay on HCT-15 colon is 109%; in the assay on HT29 colon, 113%; in the assay with SNB-75 CNS it was 95%; in the assay with U251 CNS, 113%; in the assay with PC-3 prostate it was 97.1%; in the assay with SK-MEL-5 melanoma it was 103%. The growth was 85% in the assay on UACC-62 melanoma, 103% in the assay with LOX IMVI melanoma and 106% in the assay with SK-MEL-28 melanoma.
